# Assay results taken from PubChem BioAssay (NCI).
# Compounds without any hit were thinned out: in the full panel of roughly 83,000, 20% have a hit.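 Assay: single dose, 48 h. Readout: percent growth (0 = no net growth; negative = cell death). Active: <10.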 Active and inactive are the calls of the source.
# Test system: HT29 colon
# Assay: NCI-60 one-dose screen, 48 h (100 = growth as untreated, 0 = no growth, -100 = all killed)
# Details: 10 µM
row,SMILES,growth
1,CCCCCCCNc1nc(C=O)ncc1-c1ccc(C(F)(F)F)cc1,86.8% (inactive)
2,CCCCCCN1CCN(Cc2ccc(N(CC)CC)cc2)C(=O)C1=O,2.25% (active)
3,O=C(Nc1cccc(-n2cc(-c3ccncc3)c(-c3ccc(O)c(Cl)c3)n2)c1)Nc1ccc(Cl)c(Cl)c1,37.8% (inactive)
4,S=C1SCC(c2ccccc2)S1 (centres undefined),103% (inactive)
5,COc1cccc(C(=O)Nc2ccc(CN3CCc4nc5cc(OC)c(OC)cc5cc43)cc2)c1,16.2% (inactive)
6,COc1ccc(-c2nn(-c3cccc(NC(=O)c4cc(C(F)(F)F)cc(C(F)(F)F)c4)c3)cc2-c2ccncc2)cc1Cl,61% (inactive)
7,O=C(Nc1ccccc1)Nc1cccc(-n2cc(-c3ccncc3)c(-c3ccc(O)c(Cl)c3)n2)c1,64.7% (inactive)
8,N#CCCN1C/C(=C/c2ccc(Cl)cc2)C(=O)/C(=C/c2ccc(Cl)cc2)C1,-36.1% (active)
9,COc1ccc(-c2nn(-c3cccc(NC(=O)c4cccc(C(F)(F)F)c4)c3)cc2-c2ccncc2)cc1Cl,8.18% (active)
10,COc1ccc([N+](=O)[O-])c(C(=O)O)c1,102% (inactive)
11,CN(C)CCN=c1nc2c(c(N)n1-c1ccccc1)c(=S)n(-c1ccccc1)c(=S)n2-c1ccccc1,-35.7% (active)
12,O=C(Nc1cccc(-n2cc(-c3ccncc3)c(-c3ccc(O)c(Cl)c3)n2)c1)c1cccc(C(F)(F)F)c1,31.8% (inactive)
13,COc1cccc(NC(=O)c2sc3nc4c(cc3c2N)C(O)CCC4)c1 (centres undefined),4.69% (active)
14,O=S(=O)(NCCCNc1nccc(-c2c(-c3ccc(F)cc3)nc3sccn23)n1)c1ccc2ccccc2c1,-7.72% (active)
15,COc1ccc(-c2nn(-c3cccc(NC(=O)Nc4cccc(C(F)(F)F)c4)c3)cc2-c2ccncc2)cc1Cl,2.94% (active)
16,COc1ccc(-c2nn(-c3cccc(NC(=O)c4ccc(Cl)c(Cl)c4)c3)cc2-c2ccncc2)cc1Cl,78.2% (inactive)
17,Cc1c(Cl)cccc1NC(=O)c1sc2nc3c(cc2c1N)C(=O)CCC3,3.09% (active)
18,COc1cc(/C=C/C(=O)c2ccc(Cl)cc2)ccc1OS(=O)(=O)c1ccc(C)cc1,28.5% (inactive)
19,O=C(N/N=C/c1cc2ccccc2c2ccccc12)c1cc(O)c(O)c(O)c1,94.8% (inactive)
20,COc1ccc(-c2nn(-c3cccc(NC(=O)c4ccc(N5CCOCC5)c(C(F)(F)F)c4)c3)cc2-c2ccncc2)cc1Cl,11.2% (inactive)

row,SMILES,growth
1,COc1ccc(-c2cc(/C=C/C(=O)c3cc(OC)c(OC)c(OC)c3)[nH]n2)cc1OC,-53.9% (active)
2,CC1=C(N2CCOCC2)C(N2CCOCC2)=C(C)C(=O)C1=O,111% (inactive)
3,Cc1ccc(C)c(C(O)(c2cc(C)ccc2C)C2(O)CCCCC2)c1,90% (inactive)
4,COc1ccc(-c2nn(-c3cccc(NC(=O)c4ccc5c(c4)OCCO5)c3)cc2-c2ccncc2)cc1Cl,0.486% (active)
5,Cc1ncc(-c2ccoc2)c(NC2CCCCCC2)n1,99.4% (inactive)
6,O=S(=O)(NCCNc1nccc(-c2c(-c3ccc(F)cc3)nc3sccn23)n1)c1ccc2ccccc2c1,44.9% (inactive)
7,COc1ccc2c(c1)nc(N)c1c3cccnc3cn21,-5.58% (active)
8,O=C(Nc1cccc(-n2cc(-c3ccncc3)c(-c3ccc(O)c(Cl)c3)n2)c1)c1ccc(Cl)c(Cl)c1,69.8% (inactive)
9,CCN1CCCC1CNC(=O)c1ncc(-c2ccc(C(F)(F)F)cc2)c(NC2CCCCCC2)n1 (centres undefined),11.7% (inactive)
10,Clc1ccc(-c2cn(-c3ccccc3)c(-c3ccccc3)n2)c(Cl)c1,-100% (active)
11,CCCCCCCCCCCCCCCC(=O)OC1[C@@H](OC(=O)CCCCCCCCCCCCCCC)[C@@H](C(=O)N[C@@H](CCCCN)C(=O)OC)O[C@H]1n1cnc2c(=O)[nH]c(NC(=O)C(C)C)nc21 (some centres undefined),98.2% (inactive)
12,O=c1oc2cc(OS(=O)(=O)c3ccccc3)ccc2c2c1CCCCC2,10% (inactive)
13,O=C1Nc2ccccc2C1=NC1CCCCC1,99.2% (inactive)
14,O=C(Nc1cccc(-n2cc(-c3ccncc3)c(-c3ccc(O)c(Cl)c3)n2)c1)c1ccc(N2CCOCC2)c(C(F)(F)F)c1,12.4% (inactive)
15,O=C(Nc1ccc(OS(=O)(=O)c2ccccc2)cc1)C12CC3CC(CC(C3)C1)C2,-19.9% (active)
16,O=C(Nc1cccc(-n2cc(-c3ccncc3)c(-c3ccc(O)c(Cl)c3)n2)c1)c1cc(C(F)(F)F)cc(C(F)(F)F)c1,48.2% (inactive)
17,CCCC#CCN(CC)CC,104% (inactive)
18,Cc1ccc(S(=O)(=O)OCCN(CCOS(=O)(=O)c2ccc(C)cc2)c2c[nH]c(=O)[nH]c2=O)cc1,99.7% (inactive)
19,CCOC(=O)C(NC(=O)C(Cl)Cl)C(O)c1ccccc1 (centres undefined),107% (inactive)
